Test results reported in PubChem BioAssay AID540255 (Broad Institute, 2011).
Measured potencies and affinities stand elsewhere. Inconclusive results are not listed. Activity calls are given as the source filed them. No rule for the calls is given here.

Experiment: H4 neuroglioma control reporter inhibition, dose response, counter-screen for prion reporter project, cell-based, plate reader, dry powder samples (AID 540255)
Conditions: series mostly up to 5 µM

SMILES | outcome
Cc1cccc(C(=O)O/N=C(\N)c2ccccn2)c1 | inactive
COc1ccc(N=CC2=C(O)c3ccccc3C2=O)c(OC)c1 | inactive
